Compounds with a hit are over-represented: about 4.8% of the library has one in this group of screens.
hcDAF-12 act: activates DAF-12 receptor from parasite H. contortus. HEK293 hcDAF-12 lit1-tk-luc reporter, luminescence; 0% DMSO, 100% Δ7-dafachronic acid. activation, % at 6.8 µM. 1.4% of 370,000 active. AID 652067;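 active = activation above the mean of all tested compounds plus 3 SD, cut at about 5.5% in these data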
DAX1 inh-1: inhibitors of DAX1 repression of SF-1 activated StAR promoter | 1.1% of 370,000 active | inhibition, % at 6.8 µM | HEK293T StAR-luciferase reporter, SF-1/DAX-1 repression relief;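 active = inhibition above the mean over all tested compounds plus 3 SD, cut at about 3.6% in these data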;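 also: higher inhibition means more luminescence from relief of DAX-1 repression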
SMARCA2 act: SMARCA2 function activation, primary screen. activation, % at 9.1 µM. 1% of 370,000 active. AID 652017. MG213 cells, MMTV-luciferase reporter, dexamethasone, overnight; in the data active = activation above about 7.8%
DAX1 inh-2: inhibitors of human orphan nuclear receptor DAX1 (NR0B1). HEK293 Gal4-DAX1 luciferase reporter, luminescence. 0.99% of 340,000 active. inhibition, % at 6.75 µM;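 active = inhibition above the mean over all tested compounds plus 3 SD, cut at about 4.2% in these data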;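 also: inhibition shows as a rise in luminescence from relieved DAX1 repression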
Target sequence (P51843 207-470 limits assumed): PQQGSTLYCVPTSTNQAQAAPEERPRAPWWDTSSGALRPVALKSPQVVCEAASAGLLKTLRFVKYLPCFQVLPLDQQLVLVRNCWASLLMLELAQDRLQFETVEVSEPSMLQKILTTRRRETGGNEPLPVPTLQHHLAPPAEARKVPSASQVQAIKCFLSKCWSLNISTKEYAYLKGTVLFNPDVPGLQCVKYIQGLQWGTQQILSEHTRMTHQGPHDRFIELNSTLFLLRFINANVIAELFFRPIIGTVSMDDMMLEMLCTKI
hgDAF12 agonist: hgDAF-12 agonism, primary luciferase screen | 1.8% of 370,000 active | HEK293 GAL4-hgDAF12 UAS-luciferase reporter, agonist luminescence; normalized to butyrate control | activation, % at 6.8 µM | AID 687014;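 active = activation above a cutoff set at the mean of all screened compounds plus 3 SD, cut at about 10% in these data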
ssDAF12 agonist: S. stercoralis DAF-12 activation, primary screen; HEK293 ssDAF-12/GRIP1 lit1-tk-luc reporter, luminescence; % of 3 µM dafachronic acid response; activation, % at 6.8 µM; 1% of 370,000 active;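 active = activation above the mean over all tested compounds plus 3 SD, cut at about 0.9% in these data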
DAX1 conf: NR0B1 (human) inhibition, confirmation. 87% of 2,400 active. HEK293T StAR-promoter luciferase reporter, SF-1/DAX-1 repression. inhibition, % at 6.8 µM. shares compounds with DAX1 inh-1;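 active = inhibition above the average of every tested compound plus 3 SD, cut at about 3.8% in these data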;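 also: active compounds raise luminescence by relieving repression of the StAR reporter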
SF1 mutant ctr: counter-screen for DAX1 inhibitors: nonselective inhibitors with SF-1 AF2 mutant. inhibition, % at 6.8 µM. AID 652136. HEK293 StAR-luciferase, luminescence. 78% of 2,400 active. shares compounds with DAX1 inh-1;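 active = inhibition above the mean of all tested compounds plus 3 SD, cut at about 3% in these data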
SMARCA2 conf: confirmation of SMARCA2 (BRM) function activators. shares compounds with SMARCA2 act. activation, % at 9.1 µM. AID 652260. MG213 cells, MMTV-luciferase with dexamethasone, luminescence, overnight; MG213 cells expressing E1A, Rb sequestered; DMSO wells 0%, reference activator 100%. 30% of 3,500 active;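 active = activation above its plate's cutoff, the mean activation of tested wells plus 3 SD, cut at about 7.9% in these data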
GAL4-VP16 Luc: GAL4-VP16 reporter activation counter-screen; shares compounds with SMARCA2 act; HEK293 GAL4-VP16 pG5luc reporter, luciferase luminescence; scaled: DMSO wells 0%, SAHA wells 100%; activation, % at 9.1 µM; 41% of 3,500 active; AID 686939;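 active = activation above the solvent-only control well mean plus 3 SD, averaged across control plates, cut at about 5.2% in these data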
LXR ag: LXR-beta agonism as hcDAF-12 counter-screen; 3,400 tested, under 10 active; HEK293 Gal4-LXR tk-luc reporter, luminescence, 24 h; normalized: DMSO 0%, positive control 100%; activation, % at 6.8 µM; shares compounds with hcDAF-12 act; AID 743027;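 active = mean percent activation of the reporter above a cutoff set as the average over tested compounds plus their standard deviation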
Target sequence (P55055 whole entry, looked up, the tested form may be a part): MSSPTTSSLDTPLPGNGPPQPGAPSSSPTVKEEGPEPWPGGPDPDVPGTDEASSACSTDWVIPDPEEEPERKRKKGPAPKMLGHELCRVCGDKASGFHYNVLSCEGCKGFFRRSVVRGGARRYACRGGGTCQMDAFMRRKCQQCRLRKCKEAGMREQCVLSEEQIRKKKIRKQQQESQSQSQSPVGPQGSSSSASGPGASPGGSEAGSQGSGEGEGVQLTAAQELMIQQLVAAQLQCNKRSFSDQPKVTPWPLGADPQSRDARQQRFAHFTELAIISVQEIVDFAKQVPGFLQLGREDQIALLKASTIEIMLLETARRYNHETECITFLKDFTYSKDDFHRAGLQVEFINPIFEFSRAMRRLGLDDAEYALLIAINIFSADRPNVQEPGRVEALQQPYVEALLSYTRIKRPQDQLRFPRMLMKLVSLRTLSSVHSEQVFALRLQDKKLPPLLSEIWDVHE
hcDAF12 conf: hcDAF-12 agonism, confirmation assay; 61% of 3,400 active; HEK293 hcDAF-12 lit1-tk-luc reporter, luminescence; % of Δ7-dafachronic acid response; activation, % at 6.8 µM; shares compounds with hcDAF-12 act;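 active = mean activation across triplicate tests above the threshold derived from the earlier primary screen, cut at about 5.5% in these data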
Hits are given with their value; . = inactive; / = no result given.

SMILES	hcDAF-12 act	DAX1 inh-1	SMARCA2 act	DAX1 inh-2	hgDAF12 agonist	ssDAF12 agonist	DAX1 conf	SF1 mutant ctr	LXR ag	hcDAF12 conf	others
CCn1c2ccccc2c2cc(NC(=O)COC(=O)c3cccc(F)c3F)ccc21	.	.	.	/	.	.	/	/	/	/
CCOc1ccc(-n2c(SCC(=O)Nc3ccc(S(=O)(=O)Nc4nccs4)cc3)nnc2-c2ccc(C(C)(C)C)cc2)cc1	.	.	.	/	.	.	/	/	/	/
CC(C)CNC(=O)OCc1cn(Cc2cccc(F)c2F)nn1	.	.	.	/	.	.	/	/	/	/
COc1ccccc1C(=O)N/N=C1/NC(=O)CC(C(=O)Nc2ccccc2)S1 (configuration not stated)	.	.	.	.	.	.	/	/	/	/
CC(C)(C)NC(=O)C(c1cc2ccccc2o1)n1c(-c2ccc(-c3ccccc3)cc2)nc2ccccc21 (configuration not stated)	20.5	10.5	.	/	24.7	4.8	13.0	9.6	.	25.3
Clc1ccc(-c2cc(-c3ccccc3)on2)cc1	.	.	.	.	.	.	/	/	/	/
COc1ccc(-c2nnc(NC(=O)c3c(OC)cccc3OC)s2)cc1	.	.	.	.	.	.	/	/	/	/
COc1ccc2oc(C(=O)Nc3ccccn3)c(C)c2c1	18	13	.	.	21	1.1	12	6.1	.	18
O=C1C(C=Nc2ccccc2O)=C(O)c2ccccc21	20	5.9	.	.	16	2.0	12	5.1	.	19
COc1cccc(NC(=O)Nc2nccc(C)n2)c1	8.1	5.0	.	.	13.1	.	12.6	5.3	.	.
COc1ccccc1N1CCN(C(=O)c2[nH]c(C(F)(F)F)nc2-c2ccccc2)CC1	.	.	.	/	.	.	/	/	/	/
Fc1ccc2nc3[nH]c4ccccc4c3nc2c1	9.0	4.8	12.9	.	12.3	.	14.5	8.5	.	11.1	SMARCA2 conf=17.3;GAL4-VP16 Luc=12.6
NC(=O)c1ccsc1NC(=O)c1ccc2c(c1)CCCC2	14	6.8	.	.	19	2.5	12	7.8	.	21
O=C(Nc1nnc(SCc2ccccc2F)s1)c1ccco1	.	.	.	.	.	.	/	/	/	/
CCCCc1nc2cc(C(=O)N(C)C3CCOCC3)ccc2o1	7.6	4.6	.	.	.	.	5.5	6.8	.	.
O=C(/C=C\Nc1cccc(F)c1)c1ccc2c(c1)OCO2	9.0	4.7	.	.	11.8	.	6.8	.	.	7.2
COc1ccc(C(=O)NC(=O)Nc2cc(C)ccn2)cc1	7.7	6.6	11.7	.	.	.	.	.	.	.	SMARCA2 conf=.;GAL4-VP16 Luc=.
Cc1cccc(CCNC(=O)c2cccc(N3CCCC3=O)c2)c1	7.4	7.3	.	.	11.3	.	9.5	4.0	.	7.2
Cc1ccccc1C(=O)N[C@@H](CC(C)C)C(=O)N1CCC[C@H]1C(=O)NCc1ccccc1	.	.	.	/	.	.	/	/	/	/
Cc1ccc(C(=O)N=c2sccn2C)cc1C	13.6	10.2	.	.	12.5	1.6	11.4	7.2	.	11.5
O=c1oc(Nc2ccc(F)cc2)nc2ccccc12	.	.	.	.	.	.	/	/	/	/
CC(C)(C)c1ccc(/C=N/NC(=O)c2ccccn2)cc1	7.2	11.5	9.8	.	13.0	.	13.8	6.2	.	9.5	SMARCA2 conf=.;GAL4-VP16 Luc=9.0
O=S(=O)(c1ccc(Cl)cc1)N1CCN(c2ccccn2)CC1	.	.	.	.	.	.	/	/	/	/
O=C(NC1CCCCN(Cc2ccc(OC(F)(F)F)cc2)C1=O)c1cccc(F)c1 (configuration not stated)	.	.	.	/	.	.	/	/	/	/
CCc1noc(C)c1C(=O)N1CCN(CC(=O)OC)CC1	.	.	.	/	.	.	/	/	/	/
SMILES	hcDAF-12 act	DAX1 inh-1	SMARCA2 act	DAX1 inh-2	hgDAF12 agonist	ssDAF12 agonist	DAX1 conf	SF1 mutant ctr	LXR ag	hcDAF12 conf	others
Cc1c(NC(=O)C2CCCN(S(=O)(=O)c3ccc(Br)s3)C2)c(=O)n(-c2ccccc2)n1C (configuration not stated)	.	.	.	/	.	.	/	/	/	/
COc1ccc(NC(=O)Nc2ccc3c(c2)CCC3)cc1OC	.	.	.	.	.	.	/	/	/	/
Nc1ccccc1-n1nc2ccc3ccccc3c2n1	18	9.6	.	4.6	20	3.1	15	8.5	.	23
Cc1[nH]c2ccc(C(=O)N3CCCCC3)cc2c1C	.	6.3	11	.	11	.	9.5	3.6	/	/	SMARCA2 conf=.;GAL4-VP16 Luc=9.4
CC(C)C[C@H]1CN(CCCC[C@H]2CNC(=O)C(=O)N2Cc2ccccc2)C(=O)C(=O)N1CC1CCCCC1	.	.	.	/	.	.	/	/	/	/
Cc1ccc(C(=O)/C=C/Nc2ccccc2C(N)=O)cc1	7.0	4.7	.	.	11.6	1.8	12.4	7.0	.	7.0
CC(C)NC(=O)c1cccc(NC(=O)CC2SC(N3CCCCC3)=NC2=O)c1 (configuration not stated)	.	.	.	.	.	.	/	/	/	/
O=C(NC(=S)Nc1ccc(Oc2ccc(Cl)cc2)cc1)c1ccccc1	.	.	.	.	.	.	/	/	/	/
CCOC(=O)N1CCN(C(=O)C[C@H]2C[C@@]3(C(=O)OC)C(=C[C@H](COCc4ccccc4)O[C@@H]3C)N(Cc3ccco3)C2=O)CC1	.	.	.	/	.	.	/	/	/	/
Cc1ccc2c(c1)Cc1nc3ccccc3nc1-2	16.5	7.4	.	.	19.8	2.8	14.3	8.5	.	14.7
O=C(c1c(Cl)nc2sccn12)N(C(=O)c1c(Cl)nc2sccn12)c1ccc(Cl)cn1	7.9	5.4	.	.	.	1.2	10.9	3.0	.	11.0
O=C1C(=C2CCc3ccccc32)Cc2ccccc21	15.0	7.1	.	/	21.5	2.3	16.3	9.0	.	21.2
C/C(=N\NC(=O)c1ccccc1O)c1ccc(NC(=O)c2ccccc2)cc1	7.4	6.0	.	.	11.6	.	.	.	.	.
CCN(CC)CCCNC(=S)N(CCO)Cc1cc2cc3c(cc2[nH]c1=O)OCCO3	.	.	.	.	.	.	/	/	/	/

Screening data: PubChem, The Scripps Research Institute Molecular Screening Center
